Assay outcomes from PubChem BioAssay.
Pf growth 48h – P. falciparum growth inhibition at 48 hours (one generation) | P. falciparum luciferase growth in erythrocytes, 48 h | Potency, µM (series often up to 28.7 µM), for inactives: top-dose activity change, negative = inhibition, most hits filed as inhibitors | hit rate 5.9% among 310,000 | AID 504832; note: potency is the fitted concentration of half-maximal effect; % is set by controls: 0 for no effect and ±100 for the full control effect
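Here the parasites carry a stable luciferase gene and grow inside erythrocytes in Albumax-based RPMI medium with compound for one erythrocytic cycle. Activity is scored as loss of luminescent signal.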
Pf growth 96h – inhibits malaria parasite growth, 96 h. P. falciparum luciferase reporter growth, 96 h. AID 504834. Potency, µM (doses to about 28.7 µM), for inactives: at the top dose activity change, negative = inhibition, hits mostly inhibitors. hit rate 6.9% among 320,000; note: potency is the fitted concentration of half-maximal effect; % is set by controls: 0 for no effect and ±100 for the full control effect
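96 h incubation, 37 C, 5% CO2, of luciferase-reporter P. falciparum-infected RBCs (2% hematocrit, 0.05% parasitemia final) with test compounds; endpoint luminescence.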
Shiga toxin inh – inhibitors of Shiga toxin in Vero cells; hit rate 9.2% among 290,000; inhibition, % at 38.7 µM; Vero cells, Shiga toxin protein synthesis inhibition reporter; in the data active = inhibition mostly above about 28%, no sharp cut-off; inactive = mostly below about 43%; note: 0% is about no effect
HCMV antiviral – blocks human cytomegalovirus replication; HFF cells, HCMV-luciferase reporter, 72 h; hits give low values; activity change, negative = inhibition, % at 57.5 µM; hit rate 4.5% among 410,000; in the data active = activity change below about -60%; inconclusive = no clear call, values can overlap the other calls; inactive = above about -39%; note: % is set by controls: 0 for no effect and ±100 for the full control effect
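Two-dose cell screen: HFF monolayers treated with compounds and infected with luciferase-expressing HCMV at 1 PFU/cell, 72 h at 37C, then lysed for luciferase measurement.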
CHX counter – affects cycloheximide protein synthesis inhibition readout, counter-screen; cell reporter, cycloheximide protein synthesis inhibition counterscreen; max response, %; hit rate 12% among 300,000; AID 2314; in the data active = max response mostly above about 13%, no sharp cut-off; inactive = mostly below about 14%; note: read at 38.3 µM for the half of the compounds with a filed dose; 0% is about no effect
* marks the source's active call; other numbers are inactive results; i = inactive; ? = inconclusive; · = not tested or not shown; [ ] = dose if it differs, or a comment. Compounds with a hit are over-represented: about 20% of the library has one in this group of screens. Unless noted, calls come from the whole dose curve; as a rule, active = well fitted inhibition curve with a large enough effect; inconclusive = small, poorly fitted or top-dose-only effect, or another doubt; inactive = no such curve, though single readings can be large or run the other way.

SMILES	Pf growth 48h	Pf growth 96h	Shiga toxin inh	HCMV antiviral	CHX counter
COc1ccc(N2C(=O)CCC(C(=O)O)C2c2ccc(F)cc2)cc1 (configuration not stated)	4%	2.6µM*	-15	-16	-3
N#C/C(=C\c1ccccc1)c1nc(-c2cc3c(ccc4ccccc43)oc2=O)cs1	·	·	·	-24	·
CC1=C(C(=O)OCC2CCCO2)C(c2cccc(O)c2)NC(=O)N1 (configuration not stated)	14%	34%	-1	0	1
Cc1nc2ccccn2c1C(=O)N/N=C/c1ccc(F)cc1	64%	?	49	29	-2
COc1ccc(CCn2c(=O)c3cccnc3n(CC(=O)Nc3ccc(C)c(F)c3)c2=O)cc1OC	·	·	·	11	·
COc1ccc(CCNC(=O)CSC2=NS(=O)(=O)c3cc(F)ccc3N2)cc1OC	·	·	·	-7	·
CC(=O)Nc1ccc(NC(=O)CSc2nc3ccccc3nc2N2CCCCC2)cc1	?	7%	-5	-13	7
CCN(c1ccccc1)S(=O)(=O)c1cccc(C(=O)NCC(c2ccco2)N2CCCCC2)c1 (configuration not stated)	·	·	·	-71*	·
CCOc1ccc(S(=O)(=O)Nc2ccc3c(c2)CCCN3S(=O)(=O)c2ccc(C)cc2)cc1	·	·	·	-65*	·
CC(=O)Nc1ccc(C2=NN(C)C(=NCc3ccccc3)SC2)cc1	?	12µM*	32	22	17
COc1ccc(S(=O)(=O)N2CCCC2)cc1C(=O)O	?	0%	4	-2	2
CCN(CC)CCn1c2c(c(SCC(=O)Nc3ccc(C)c(F)c3)nc1=O)CCC2	22%	53%	·	-99*	·
Cc1c(NC(=O)c2ccco2)cccc1C(=O)NN1C(=O)c2ccccc2C1=O	41%	15µM*	20	1	-3
CN(C)c1ccc(/C=N/NC(=O)C[n+]2ccccc2)cc1	·	·	·	13	·
Cc1cc(=O)oc2c(C)c(OCC(=O)Nc3cccnc3)ccc12	?	-24%	41*	-26	31*
O=C(CN1CCN(Cc2ccccc2Cl)C1=O)NCc1ccccc1Cl	·	·	·	-4	·
N/C(=N\OC(=O)c1ccccc1)c1cccnc1	0%	0%	66*	0	47*
O=C(Nc1ccc(F)c(F)c1)C1CCN(S(=O)(=O)c2cccs2)CC1	?	?	·	-24	·
CC(=O)NC(=S)Nc1ccc(S(=O)(=O)Nc2ncccn2)cc1	1%	-6%	-9	-4	1
O=C(Cn1c(SCCOc2ccccc2Cl)nc2ccccc21)N1CCOCC1	·	·	·	14	·
O=C(c1ccc(Br)cc1)c1coc2ccc(O)cc12	·	·	·	24	·
CN1CCN(S(=O)(=O)c2cccc(C(=O)Nc3cc(Cl)ccc3N3CCOCC3)c2)CC1	?	?	·	-14	·
CC(=O)Nc1ccc(NC(=O)c2ccc(S(=O)(=O)N(C)c3ccccc3)cc2)cc1	13µM*	?	·	?	·
CN1CC(C(=O)c2ccc(F)cc2)C(c2ccc(F)cc2)C1 (configuration not stated)	·	-5%	-7	-38	-5
CCN(CC)CCOC(=O)C(Cc1cccc2ccccc12)CC1CCCO1 (configuration not stated)	6%[0.00184 µM]	8%	-6	14	-2
SMILES	Pf growth 48h	Pf growth 96h	Shiga toxin inh	HCMV antiviral	CHX counter
Nc1nnn(Cc2ccccc2)n1	-11%	-7%	-4	7	-1
Cc1cc(C)n(CCC(=O)Nc2ccc(-c3ccno3)cc2)n1	-9%	18%	-3	-22	-4
Cc1cc(/C=N/NC(=O)c2nn(C)cc2Cl)c(C)n1-c1cccc(Br)c1	?	?	20	34	18*
COc1ccc(-n2c(CN3CCN(c4ccccn4)CC3)nc3ccc([N+](=O)[O-])cc3c2=O)c(OC)c1	12µM*	-1%	-19	56	-5
CCOC(=O)N1CCN(CCC(=O)Nc2ccc(F)c(F)c2)CC1	?	15µM*	32	-31	-3
O=C(Cn1cccc1C(=O)c1ccccc1)NCc1cccs1	10%	-1%	43	-7	2
CCC(C)(C)C1CCC2(CC1)NC(=O)N(CC(=O)NC(C)CCc1ccccc1)C2=O (configuration not stated)	?	-16%	·	-21	·
CCn1c(SCc2ccc(Cl)c(Cl)c2)nnc1C(C)NC(=O)c1ccc(OC)cc1 (configuration not stated)	-10%	?	-15	-18	1
CCOC(=O)c1c(C)[nH]c(C)c1S(=O)(=O)N(C)CC(=O)NCc1ccc(F)cc1	10%	31%	-3	9	-1
COC(=O)Oc1ccc(/C=C/C(=O)OC(C)C)cc1OC(=O)OC	55%	77%	49	-5	30*
Fc1ccc(-c2csc(-c3ccccn3)n2)cc1F	161%	85%	175*	-6	46*
COC(=O)C1=C(c2ccccc2OCc2ccccc2)C[C@@H]2CC[C@H]1N2C(=O)NCc1ccc(Br)cc1	10µM*	?	·	-4	·
Cc1ccsc1C(=O)C1CCCN(Cc2cnc(N3CCOCC3)s2)C1 (configuration not stated)	-29%	26%	-7	-33	1
COC(=O)C1(S(=O)(=O)c2cc(Br)cc3c2N(C(C)=O)CC3)CC1	9.3µM*	77%	-12	·	-1
Cc1coc2c(C)c3oc(=O)c(CC(=O)N4CCCCC4)c(C)c3cc12	·	·	·	60	·
Cc1ccc(Nc2nc(-c3cccs3)cs2)nc1	324%	42%	53	103	31*
CCCCn1c(C)cc2c(c1=O)C1O[C@](c3ccsc3)(Cc3ccccc31)O2	?	5%[5.75 µM]	i	·	-3
CCCc1ncc(C(O)c2cccc(OC)c2)n1C (configuration not stated)	1%	41%	14	20	-2
COc1ccc(-c2[nH]ncc2CNC(C)Cc2ccsc2)c(F)c1 (configuration not stated)	-21%	4.7µM*	-12	-38	1
COc1nc(Oc2ccc(=O)n(-c3ccccc3)n2)nc(N(C)C)n1	·	·	·	16	·
COc1cccc(-n2c(CN3CCN(Cc4ccccc4)CC3)nc3ccc([N+](=O)[O-])cc3c2=O)c1	12µM*	-16%	-11	65	-2
Cc1nnc(NC(=O)CSc2nnc(NC(=O)C(C)(C)C)s2)s1	-51%[1.15 µM]	-8%	-5	-4	-9
Cc1nn(-c2ccccc2)c(Cl)c1C1C(C#N)=C(N)Oc2n[nH]c(C)c21 (configuration not stated)	18%	0%	-21	-103*	-3
Cc1ccsc1/C=N/NC(=O)c1cccnc1	-8%	23%	25	13	9.9*
CC1=CSC2=NC(=O)/C(=C/c3cccc(OC(=O)c4ccco4)c3)C(=N)N12	12%	-15%	34*	46	11
Cc1ccc(NC(=O)c2ccccc2NC(=O)CCC(=O)O)cc1	62%	?	19*	13	45*
COc1ccc(N2CCN(c3nc(Nc4ccc(F)cc4)nc(OC)n3)CC2)cc1	53%	24%	22	·	-3
CCOc1ccc(CN(CCO)CCO)cc1[N+](=O)[O-]	13%	48%	-14	-68*	2
